The values that follow come from paper PMC8384837, “Expanding the binding specificity for RNA recognition by a PUF domain”.

What all share (assay): yeast three-hybrid, YBZ-1, SC-Leu-His + 0.5 mM 3-AT, 4 days
Holding throughout (details): tags: N-Gal4 AD-HA kept; label: inside an RPR1-promoter hybrid RNA with tandem MS2 sites; ssRNA

One experiment addresses PUM1 PUF domain R8-PFV (Homo sapiens, UniProt Q14671 828-1176, N1122P;Y1123F;Q1126V). The procedure, abridged: (§1)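 The interaction score is the logarithmic change in variant frequency from input to selection. It uses log2, with a pseudocount of 1 for absent variants, and frequencies came from PCR-amplified, Illumina-sequenced repeat regions. The libraries were Pumilio-1 PUF domains randomized at the three base-contacting residues per repeat, co-expressed with matching RNA elements in strain YBZ-1 (LexA–MS2 coat fusion, HIS3 reporter). Plating lasted four days on SC-Leu (input) or SC-Leu-His + 0.5 mM 3-AT (selection).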

The target of another experiment is PUM1 PUF domain R8-HWK (Homo sapiens, UniProt Q14671 828-1176, N1122H;Y1123W;Q1126K). In short, it runs like this:
as §1

The target in a further experiment is PUM1 PUF domain R8-KKA (Homo sapiens, UniProt Q14671 828-1176, N1122K;Y1123K;Q1126A). The procedure, abridged:
as §1

For a further experiment, the target named is PUM1 PUF domain R5-QIR (Homo sapiens, UniProt Q14671 828-1176, C1007Q;R1008I;Q1011R). The procedure, abridged: as §1
PUM1 PUF domain R5-QIR, sequence (Q14671 828-1176 C1007Q/R1008I/Q1011R): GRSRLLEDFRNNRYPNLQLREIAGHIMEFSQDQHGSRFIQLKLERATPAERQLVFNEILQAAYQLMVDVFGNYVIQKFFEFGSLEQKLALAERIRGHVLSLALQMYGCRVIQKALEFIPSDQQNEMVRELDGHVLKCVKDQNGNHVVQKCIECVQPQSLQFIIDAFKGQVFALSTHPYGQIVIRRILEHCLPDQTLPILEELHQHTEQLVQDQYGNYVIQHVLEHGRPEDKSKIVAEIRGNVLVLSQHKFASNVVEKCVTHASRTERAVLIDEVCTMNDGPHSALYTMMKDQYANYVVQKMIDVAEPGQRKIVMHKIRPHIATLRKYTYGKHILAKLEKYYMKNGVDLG
The next experiment concerns the target PUM1 PUF domain R1-CIR (Homo sapiens, UniProt Q14671 828-1176, S863C;R864I;Q867R). The procedure, abridged: as §1
Another experiment addresses PUM1 PUF domain R1-KNR (Homo sapiens, UniProt Q14671 828-1176, S863K;R864N;Q867R). In short, it runs like this:
as §1

In a further experiment the target is PUM1 PUF domain R7-GRV (Homo sapiens, UniProt Q14671 828-1176, S1079G;N1080R;E1083V). In short, it runs like this: as §1
PUM1 PUF domain R7-GRV, sequence (Q14671 828-1176 S1079G/N1080R/E1083V): as the sequence (Q14671 828-1176 C1007Q/R1008I/Q1011R) above, with Q180C, I181R, R184Q, S252G, N253R, E256V counted along it
The target in another experiment is PUM1 PUF domain R7-KFR (Homo sapiens, UniProt Q14671 828-1176, S1079K;N1080F;E1083R). In short, it runs like this: as §1
Another experiment concerns the target T1, PUM1 PUF domain R6-TWA (Homo sapiens, UniProt Q14671 828-1176, N1043T;Y1044W;Q1047A).
T1 sequence: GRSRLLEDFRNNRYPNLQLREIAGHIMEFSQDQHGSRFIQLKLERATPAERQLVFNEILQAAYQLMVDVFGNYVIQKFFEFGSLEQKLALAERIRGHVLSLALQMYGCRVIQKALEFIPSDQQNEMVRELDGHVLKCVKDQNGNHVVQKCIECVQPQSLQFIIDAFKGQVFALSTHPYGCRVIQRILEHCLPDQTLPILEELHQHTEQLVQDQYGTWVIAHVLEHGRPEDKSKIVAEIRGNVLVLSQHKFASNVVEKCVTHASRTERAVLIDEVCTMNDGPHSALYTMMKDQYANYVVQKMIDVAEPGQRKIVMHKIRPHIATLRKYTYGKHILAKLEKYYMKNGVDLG
In short, it runs like this: as §1

The next experiment deals with PUM1 PUF domain R7-QND (Homo sapiens, UniProt Q14671 828-1176, S1079Q;E1083D). The procedure, abridged:
as §1

Another experiment deals with PUM1 PUF domain R3-GRG (Homo sapiens, UniProt Q14671 828-1176, C935G;Q939G). In short, it runs like this:
as §1

Another experiment deals with PUM1 PUF domain R5-RSM (Homo sapiens, UniProt Q14671 828-1176, C1007R;R1008S;Q1011M). In short, it runs like this:
as §1

For another experiment, the target named is PUM1 PUF domain R3-LFL (Homo sapiens, UniProt Q14671 828-1176, C935L;R936F;Q939L). The procedure, abridged:
as §1

Another experiment deals with PUM1 PUF domain R3-MRG (Homo sapiens, UniProt Q14671 828-1176, C935M;Q939G). In short, it runs like this: as §1
In the next experiment the target is PUM1 PUF domain R3-GWL (Homo sapiens, UniProt Q14671 828-1176, C935G;R936W;Q939L). In short, it runs like this: as §1

PUM1 PUF domain R8-PFV, sequence (Q14671 828-1176 N1122P/Y1123F/Q1126V): as the sequence (Q14671 828-1176 C1007Q/R1008I/Q1011R) above, with Q180C, I181R, R184Q, N295P, Y296F, Q299V counted along it
PUM1 PUF domain R8-HWK, sequence (Q14671 828-1176 N1122H/Y1123W/Q1126K): as the sequence (Q14671 828-1176 C1007Q/R1008I/Q1011R) above, with Q180C, I181R, R184Q, N295H, Y296W, Q299K counted along it
PUM1 PUF domain R1-CIR, sequence (Q14671 828-1176 S863C/R864I/Q867R): as the sequence (Q14671 828-1176 C1007Q/R1008I/Q1011R) above, with S36C, R37I, Q40R, Q180C, I181R, R184Q counted along it
PUM1 PUF domain R7-QND, sequence (Q14671 828-1176 S1079Q/E1083D): as the sequence (Q14671 828-1176 C1007Q/R1008I/Q1011R) above, with Q180C, I181R, R184Q, S252Q, E256D counted along it

In the case of “GGCUAGAACUAGUGGAUCCCCCGGCGCCCGGCGGCUCGAGCCCGGGUAAGCGUAAAUAGUCUGCAUGCCGCCGGGCGCCAUGCCUGCAGGUCGACUCUAGAAAACAUG”, the binding signal was 2.24 log2 enrichment (interaction score) with PUM1 PUF domain R8-PFV, 2.42 log2 enrichment (interaction score) with PUM1 PUF domain R8-HWK and 2.4 log2 enrichment (interaction score) with PUM1 PUF domain R8-KKA.
“GGCUAGAACUAGUGGAUCCCCCGGCGCCCGGCGGCUCGAGCCCGGGUAAGUGUUAAUAGUCUGCAUGCCGCCGGGCGCCAUGCCUGCAGGUCGACUCUAGAAAACAUG”: the binding signal in the experiment with PUM1 PUF domain R5-QIR was 1.95 log2 enrichment (interaction score).
As for “GGCUAGAACUAGUGGAUCCCCCGGCGCCCGGCGGCUCGAGCCCGGGUAAGUGUAAAUUGUCUGCAUGCCGCCGGGCGCCAUGCCUGCAGGUCGACUCUAGAAAACAUG”, the binding signal with PUM1 PUF domain R1-CIR was 0.87 log2 enrichment (interaction score); with PUM1 PUF domain R1-KNR, 6.76 log2 enrichment (interaction score).
On to “GGCUAGAACUAGUGGAUCCCCCGGCGCCCGGCGGCUCGAGCCCGGGUAAGUUUAAAUAGUCUGCAUGCCGCCGGGCGCCAUGCCUGCAGGUCGACUCUAGAAAACAUG”, for which the binding signal was 2.62 log2 enrichment (interaction score) with PUM1 PUF domain R7-GRV and 6.28 log2 enrichment (interaction score) with PUM1 PUF domain R7-KFR.
As to “GGCUAGAACUAGUGGAUCCCCCGGCGCCCGGCGGCUCGAGCCCGGGUAAGUCUAAAUAGUCUGCAUGCCGCCGGGCGCCAUGCCUGCAGGUCGACUCUAGAAAACAUG”, the binding signal with PUM1 PUF domain R7-KFR is 5.33 log2 enrichment (interaction score).
“GGCUAGAACUAGUGGAUCCCCCGGCGCCCGGCGGCUCGAGCCCGGGUAAGUGAAAAUAGUCUGCAUGCCGCCGGGCGCCAUGCCUGCAGGUCGACUCUAGAAAACAUG”: the binding signal in the experiment with PUM1 PUF domain R6-TWA was 4.52 log2 enrichment (interaction score).
Consider “GGCUAGAACUAGUGGAUCCCCCGGCGCCCGGCGGCUCGAGCCCGGGUAAGUGUAAAUAGUCUGCAUGCCGCCGGGCGCCAUGCCUGCAGGUCGACUCUAGAAAACAUG”, for which the binding signal in the experiment with PUM1 PUF domain R7-QND is 3.96 log2 enrichment (interaction score); with PUM1 PUF domain R8-PFV, 1.89 log2 enrichment (interaction score); with PUM1 PUF domain R8-HWK it was 2.36 log2 enrichment (interaction score); in the experiment with PUM1 PUF domain R3-GRG, 2.99 log2 enrichment (interaction score); in the experiment with PUM1 PUF domain R5-RSM, 1.04 log2 enrichment (interaction score); with PUM1 PUF domain R3-LFL, 1.59 log2 enrichment (interaction score). Moreover, the results for the binding signal in the experiment with PUM1 PUF domain R3-MRG and with PUM1 PUF domain R3-GWL were 0.61 log2 enrichment (interaction score) and 3.81 log2 enrichment (interaction score), respectively.
